Test results published in PubChem BioAssay.
Records with an inconclusive call do not appear. Activity calls are given as the source filed them. Unless noted, the rule behind the calls is not given here.

Experiments:
[1] = RPL19A-GFP modulators, yeast TOR pathway, confirmation, cell-based, S. cerevisiae, flow cytometry, cherry picks, mother/daughter gates (AID 2270;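 active = GFP response below 50% of the DMSO control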); settings: S. cerevisiae RPL19A-GFP strain, 3 h, at 10 µM, stronger effect = lower value, 100 = same GFP as DMSO wells
[2] = LAP4-GFP expression modulators in yeast, confirmation, cell-based, cherry picks, flow cytometry, mother/daughter gates (AID 2271;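 active = GFP response above 150% of the DMSO control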;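 note: ratio of sample to DMSO plate mean so 100% equals DMSO level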); settings: S. cerevisiae LAP4-GFP strain, 3 h, at 10 µM, stronger effect = higher value
[3] = modulators of CIT2-GFP expression in yeast, confirmation, S. cerevisiae, GFP fusion, cherry picks, mother/daughter gates (AID 2274;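 active = GFP response above 150% of the DMSO level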); settings: S. cerevisiae CIT2-GFP strain, flow cytometry, 3 h, at 10 µM, stronger effect = higher value
[4] = yeast TOR pathway RPL19A-GFP modulators, primary screen, cell-based, S. cerevisiae, multiplex flow cytometry (AID 1862; in the data active = percent of DMSO control GFP below about 86%;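 note: lower values mimic rapamycin by blocking the RPL19A rise seen in DMSO cells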); settings: S. cerevisiae RPL19A-GFP strain, flow cytometry fluorescence, 3 h; at 10 µM; stronger effect = lower value
[5] = modulators of MEP2-GFP levels in yeast, primary screen, S. cerevisiae, multiplex flow cytometry (AID 1867;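 active = GFP response, as percent of the DMSO control, above the screen-wide mean plus 3 SD, about 139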;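 note: median GFP channel fluorescence of barcode-gated MEP2-GFP cells measured by flow cytometry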); settings: S. cerevisiae MEP2-GFP strain, 3 h, at 10 µM, stronger effect = higher value
[6] = modulators of CIT2-GFP expression in yeast, primary screen, S. cerevisiae, GFP fusion, multiplex flow cytometry (AID 1870;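 active = percent response above a set limit, the screen-wide mean plus 3 SD, cut at about 130% in these data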;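 note: barcoded CIT2-GFP strain pooled with four other GFP strains with rapamycin as positive control; median GFP fluorescence per well over plate mean of DMSO wells so 100% = DMSO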); settings: 3 h, at 10 µM, stronger effect = higher value
[7] = modulators of LAP4-GFP expression in yeast, primary screen, S. cerevisiae, multiplex flow cytometry (AID 1873;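 active = GFP signal, as percent of the solvent control, above the screen mean plus 3 SD, about 149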); settings: 3 h, at 10 µM, stronger effect = higher value
[8] = inhibitors of CD8+ T cell-vesicle binding, pilot screen, LFA-1/ICAM-1 modulator project, MLPCN validation set, flow cytometry (AID 2523;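 active = response below a set limit, under 55% cells CD8-positive and vesicle-bound, and CD8 cells' 90th-percentile brightness under 279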;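 for vesicle binding response: mean PE anti-B7-1 fluorescence of CD8+ cells relative to row control; 100% = QL9-loaded vesicles with DMSO vehicle in the same plate row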); settings: 2C mouse CD8+ T cells, at 7 µM, stronger effect = lower value; double positive events: measured here: CD8+/vesicle+ event percentage
[9] = biological target: Integrin beta-1 (Homo sapiens) + Integrin alpha-4 (Homo sapiens) (UniProt P13612+P05556); test: inhibition of HUTS-21 binding to VLA-4, pilot screen, VLA-4 allosteric modulator project, U937 cells, HUTS-21 mAb, flow cytometry, validation set (AID 2674;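 active = inhibition above 50%, about 3 SD of the validation set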;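 note: antibody binding induced by the VLA-4 ligand LDV present at three times its Kd; 0% = LDV ligand with antibody and no compound and 100% = antibody without LDV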); settings: HUTS-21 LIBS mAb binding, at 6.7 µM, stronger effect = higher value
[10] = superoxide lowering in aged yeast cells, pilot screen, validation compound set (AID 2706;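 active = superoxide response below 65% of plate, a cut near 3 SD across the whole screen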;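 note: yeast exposed to compound for one week at 30 degrees C before staining; 100% = mean of all compound wells on the same plate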); settings: S. cerevisiae aging, superoxide DHE fluorescence; at 10 µM; stronger effect = lower value
[11] = biological target: Beta-adrenergic receptor kinase 1 (Homo sapiens) (UniProt P25098); test: GRK2 binders displacing RNA aptamer, biochemical, validation, human GRK2, bead flow cytometry (AID 488806;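 active = aptamer binding inhibition above 30%, about 3 SD of noise from non-fluorescent compounds; inactive = inhibition at or below 30%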); settings: bead-bound GRK2, FAM-aptamer displacement, at 10 µM, stronger effect = higher value
[12] = biological target: AP-2 complex subunit beta (Homo sapiens) (UniProt P63010); test: inhibitors of arrestin peptide binding to AP2, pilot screen, biochemical, validation set, GST-AP2 beads, flow cytometry (AID 504541;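 active = inhibition above 54%, about 3 SD of non-fluorescent compounds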;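 note: AP2 carries R879A mutation and is captured from E. coli lysate; bead-bound FITC arrestin peptide fluorescence measuring arrestin peptide binding to AP2; 0% = DMSO wells and 100% = excess unlabeled arrestin peptide control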); settings: FITC arrestin peptide, at 10 µM, stronger effect = higher value
[13] = yeast V-ATPase proton transport modulators, S. cerevisiae, pHLuorin, HTS validation (AID 504600; in the data active = response above about 15%;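 note: plate controls were DMSO for no effect and reference compound for full effect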); settings: S. cerevisiae pHLuorin cytosolic pH, at 10 µM, stronger effect = higher value
[14] = system: anti-desmoglein-3 scFv antibody binding to human DSG3; test: inhibitors of anti-DSG3 scFv binding to DSG3, pilot screen, biochemical, validation compound set, bead-based, flow cytometry (AID 588368;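 active = binding below the plate cutoff, the plate median minus 3 SD, with a reading above zero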;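 note: signal is the median channel fluorescence of bead-bound GFP antibody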); settings: Protein G beads, DSG3-Fc, scFv-GFP binding, at 10 µM, stronger effect = lower value
[15] = system: Botulinum neurotoxin type F light chain protease (Clostridium botulinum); test: Botulinum neurotoxin type F light chain protease inhibition, multiplex microsphere flow cytometry, validation set (AID 588459); settings: multiplex microsphere protease substrate cleavage assay, at 10 µM, stronger effect = higher value
[16] = biological target: Botulinum neurotoxin type A (Clostridium botulinum) (UniProt P0DPI0); test: BoNT/A light chain protease inhibitors, biochemical, multiplex microsphere flow cytometry, validation set (AID 588460); settings: at 10 µM, stronger effect = higher value
[17] = biological target: Lethal factor (Bacillus anthracis) (UniProt P15917); test: Lethal factor protease inhibitors, Bacillus anthracis, multiplex microsphere cleavage assay, validation set (AID 588461); settings: flow cytometry, at 10 µM, stronger effect = higher value
[18] = inhibitors of fungal efflux pumps CDR1, CDR2, MDR1, pilot screen, validation compound set, multiplex, phenotypic (AID 588506;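 active = efflux inhibition above 0.42, the validation set average plus 4 SD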;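 note: Nile Red retained in cells so higher fluorescence means more efflux inhibition; 0 = negative control wells and 1 = enniatin B 25 µM full block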); settings: S. cerevisiae pump-expressing triplex, Nile Red efflux flow cytometry; at 10 µM; stronger effect = higher value
[19] = biological target: ATP-binding cassette sub-family B member 6 (Homo sapiens) (UniProt Q9NP58); test: ABCB6 transporter inhibitors, pilot screen, K562-ABCB6 cells, flow cytometry, validation set (AID 588550;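 active = inhibition above the screen-wide mean plus 3 SD, about 51%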;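 note: 0% = DMSO wells and 100% = benzethonium chloride 70 µM positive control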); settings: K562-ABCB6 porphyrin accumulation, 1 h, at 10 µM, stronger effect = higher value
[20] = promoters of myeloid differentiation in arrested cells, primary screen, cell-based, GFP/MAC1 double positive, flow cytometry, validation set (AID 588685;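 active = differentiation response of at least 50%, scaled between solvent and reference control, from cells with both markers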;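 note: compound exposure lasts four days before antibody staining and flow analysis; 0% = DMSO wells and 100% = 5 µM fulvestrant positive control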); settings: ER-HoxA9 marrow cells, stronger effect = higher value
[21] = measured here: daughter cell gate
[22] = measured here: mother cell gate
[23] = measured here: daughter cell gate response
[24] = measured here: mother cell gate response

Sequence of Botulinum neurotoxin type A (Clostridium botulinum) (P0DPI0 whole entry, looked up): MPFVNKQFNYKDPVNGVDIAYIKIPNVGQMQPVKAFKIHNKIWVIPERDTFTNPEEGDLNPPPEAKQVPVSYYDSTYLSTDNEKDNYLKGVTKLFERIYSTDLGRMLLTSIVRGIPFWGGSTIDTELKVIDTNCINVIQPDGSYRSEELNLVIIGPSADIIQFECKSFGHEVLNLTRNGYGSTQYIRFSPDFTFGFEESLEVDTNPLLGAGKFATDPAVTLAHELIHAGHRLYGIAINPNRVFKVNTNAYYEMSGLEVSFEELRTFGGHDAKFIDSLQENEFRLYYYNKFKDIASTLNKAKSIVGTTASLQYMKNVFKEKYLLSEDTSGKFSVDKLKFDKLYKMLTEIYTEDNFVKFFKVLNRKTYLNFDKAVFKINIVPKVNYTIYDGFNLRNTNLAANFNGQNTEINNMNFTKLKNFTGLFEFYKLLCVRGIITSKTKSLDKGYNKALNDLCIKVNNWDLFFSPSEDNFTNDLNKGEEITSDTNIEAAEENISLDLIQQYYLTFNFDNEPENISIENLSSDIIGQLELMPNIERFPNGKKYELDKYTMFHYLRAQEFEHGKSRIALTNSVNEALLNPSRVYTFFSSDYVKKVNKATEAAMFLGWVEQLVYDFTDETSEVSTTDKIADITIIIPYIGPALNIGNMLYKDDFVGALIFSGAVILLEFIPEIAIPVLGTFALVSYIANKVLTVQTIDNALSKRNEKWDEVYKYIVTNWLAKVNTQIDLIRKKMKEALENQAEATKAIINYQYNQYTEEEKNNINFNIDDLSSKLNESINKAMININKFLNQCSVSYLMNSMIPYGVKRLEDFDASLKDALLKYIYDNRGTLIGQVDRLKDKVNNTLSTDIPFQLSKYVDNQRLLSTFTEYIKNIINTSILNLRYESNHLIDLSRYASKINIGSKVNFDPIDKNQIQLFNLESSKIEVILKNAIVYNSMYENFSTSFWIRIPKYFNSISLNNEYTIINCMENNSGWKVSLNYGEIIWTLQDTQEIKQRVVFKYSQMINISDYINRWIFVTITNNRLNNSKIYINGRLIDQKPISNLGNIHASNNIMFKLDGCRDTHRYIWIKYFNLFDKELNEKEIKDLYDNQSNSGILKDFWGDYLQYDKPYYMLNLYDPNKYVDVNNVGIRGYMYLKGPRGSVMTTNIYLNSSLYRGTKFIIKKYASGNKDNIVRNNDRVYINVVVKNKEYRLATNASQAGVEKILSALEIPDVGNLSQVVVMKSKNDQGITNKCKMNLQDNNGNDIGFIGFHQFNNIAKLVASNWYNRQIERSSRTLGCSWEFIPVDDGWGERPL
Sequence of Beta-adrenergic receptor kinase 1 (Homo sapiens) (P25098 whole entry, looked up): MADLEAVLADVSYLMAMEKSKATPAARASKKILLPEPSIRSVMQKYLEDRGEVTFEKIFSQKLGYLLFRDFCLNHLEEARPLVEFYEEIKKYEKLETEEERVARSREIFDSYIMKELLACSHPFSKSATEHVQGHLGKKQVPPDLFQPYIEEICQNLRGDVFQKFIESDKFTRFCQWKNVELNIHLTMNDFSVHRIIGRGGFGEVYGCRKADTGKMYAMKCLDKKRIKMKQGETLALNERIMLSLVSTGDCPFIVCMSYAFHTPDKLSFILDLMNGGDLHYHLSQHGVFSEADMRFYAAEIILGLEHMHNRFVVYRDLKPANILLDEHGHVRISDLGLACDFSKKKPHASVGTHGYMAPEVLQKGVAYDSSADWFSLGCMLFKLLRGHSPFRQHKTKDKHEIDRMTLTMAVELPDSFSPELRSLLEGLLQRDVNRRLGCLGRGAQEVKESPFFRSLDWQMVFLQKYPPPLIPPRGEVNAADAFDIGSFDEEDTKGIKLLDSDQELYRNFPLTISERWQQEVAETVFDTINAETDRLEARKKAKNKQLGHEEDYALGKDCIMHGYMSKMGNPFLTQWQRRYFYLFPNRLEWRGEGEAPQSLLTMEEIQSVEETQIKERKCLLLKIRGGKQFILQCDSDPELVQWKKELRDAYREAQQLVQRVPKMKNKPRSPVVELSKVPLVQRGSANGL
Sequence of ATP-binding cassette sub-family B member 6 (Homo sapiens) (Q9NP58 whole entry, looked up): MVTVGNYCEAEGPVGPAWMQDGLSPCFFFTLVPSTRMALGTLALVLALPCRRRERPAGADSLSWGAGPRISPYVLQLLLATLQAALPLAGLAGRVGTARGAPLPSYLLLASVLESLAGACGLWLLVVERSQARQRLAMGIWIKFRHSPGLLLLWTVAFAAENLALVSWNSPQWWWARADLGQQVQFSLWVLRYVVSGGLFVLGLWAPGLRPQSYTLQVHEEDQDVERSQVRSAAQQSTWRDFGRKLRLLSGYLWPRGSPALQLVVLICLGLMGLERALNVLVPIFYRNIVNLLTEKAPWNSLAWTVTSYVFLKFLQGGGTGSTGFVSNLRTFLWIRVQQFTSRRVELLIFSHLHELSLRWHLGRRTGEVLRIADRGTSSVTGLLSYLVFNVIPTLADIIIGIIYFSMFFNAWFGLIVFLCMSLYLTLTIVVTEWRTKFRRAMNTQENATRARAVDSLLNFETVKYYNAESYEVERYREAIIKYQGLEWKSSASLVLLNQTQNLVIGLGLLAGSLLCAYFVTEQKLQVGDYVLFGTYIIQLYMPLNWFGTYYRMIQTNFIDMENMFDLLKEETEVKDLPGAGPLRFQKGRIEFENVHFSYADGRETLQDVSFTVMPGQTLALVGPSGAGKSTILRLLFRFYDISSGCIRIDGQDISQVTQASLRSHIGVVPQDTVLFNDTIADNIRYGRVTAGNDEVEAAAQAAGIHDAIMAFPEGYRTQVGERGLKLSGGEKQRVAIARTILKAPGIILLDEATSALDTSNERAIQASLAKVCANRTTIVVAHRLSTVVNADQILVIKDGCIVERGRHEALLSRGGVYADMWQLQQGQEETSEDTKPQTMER
Sequence of Lethal factor (Bacillus anthracis) (P15917 whole entry, looked up): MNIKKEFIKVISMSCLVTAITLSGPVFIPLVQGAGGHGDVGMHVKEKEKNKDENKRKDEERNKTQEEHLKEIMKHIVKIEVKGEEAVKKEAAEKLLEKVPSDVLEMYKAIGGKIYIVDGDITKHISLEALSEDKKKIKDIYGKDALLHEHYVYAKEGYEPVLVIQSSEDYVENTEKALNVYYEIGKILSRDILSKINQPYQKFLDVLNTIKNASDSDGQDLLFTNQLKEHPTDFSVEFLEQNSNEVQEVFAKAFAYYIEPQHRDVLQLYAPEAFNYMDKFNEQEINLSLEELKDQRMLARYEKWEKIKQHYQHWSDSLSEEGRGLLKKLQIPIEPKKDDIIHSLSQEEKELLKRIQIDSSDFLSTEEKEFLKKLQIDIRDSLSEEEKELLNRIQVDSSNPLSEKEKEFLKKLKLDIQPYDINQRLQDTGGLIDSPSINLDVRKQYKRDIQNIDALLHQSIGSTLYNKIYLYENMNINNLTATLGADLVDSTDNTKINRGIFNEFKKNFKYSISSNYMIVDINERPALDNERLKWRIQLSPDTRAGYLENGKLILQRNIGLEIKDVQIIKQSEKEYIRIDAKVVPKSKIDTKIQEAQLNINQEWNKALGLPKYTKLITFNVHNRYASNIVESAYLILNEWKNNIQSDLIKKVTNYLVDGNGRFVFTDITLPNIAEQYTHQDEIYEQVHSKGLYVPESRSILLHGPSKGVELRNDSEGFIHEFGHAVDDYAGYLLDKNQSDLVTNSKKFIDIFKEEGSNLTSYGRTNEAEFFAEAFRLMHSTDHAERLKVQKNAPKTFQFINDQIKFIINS
Sequence of AP-2 complex subunit beta (Homo sapiens) (P63010 whole entry, looked up, one chain of several): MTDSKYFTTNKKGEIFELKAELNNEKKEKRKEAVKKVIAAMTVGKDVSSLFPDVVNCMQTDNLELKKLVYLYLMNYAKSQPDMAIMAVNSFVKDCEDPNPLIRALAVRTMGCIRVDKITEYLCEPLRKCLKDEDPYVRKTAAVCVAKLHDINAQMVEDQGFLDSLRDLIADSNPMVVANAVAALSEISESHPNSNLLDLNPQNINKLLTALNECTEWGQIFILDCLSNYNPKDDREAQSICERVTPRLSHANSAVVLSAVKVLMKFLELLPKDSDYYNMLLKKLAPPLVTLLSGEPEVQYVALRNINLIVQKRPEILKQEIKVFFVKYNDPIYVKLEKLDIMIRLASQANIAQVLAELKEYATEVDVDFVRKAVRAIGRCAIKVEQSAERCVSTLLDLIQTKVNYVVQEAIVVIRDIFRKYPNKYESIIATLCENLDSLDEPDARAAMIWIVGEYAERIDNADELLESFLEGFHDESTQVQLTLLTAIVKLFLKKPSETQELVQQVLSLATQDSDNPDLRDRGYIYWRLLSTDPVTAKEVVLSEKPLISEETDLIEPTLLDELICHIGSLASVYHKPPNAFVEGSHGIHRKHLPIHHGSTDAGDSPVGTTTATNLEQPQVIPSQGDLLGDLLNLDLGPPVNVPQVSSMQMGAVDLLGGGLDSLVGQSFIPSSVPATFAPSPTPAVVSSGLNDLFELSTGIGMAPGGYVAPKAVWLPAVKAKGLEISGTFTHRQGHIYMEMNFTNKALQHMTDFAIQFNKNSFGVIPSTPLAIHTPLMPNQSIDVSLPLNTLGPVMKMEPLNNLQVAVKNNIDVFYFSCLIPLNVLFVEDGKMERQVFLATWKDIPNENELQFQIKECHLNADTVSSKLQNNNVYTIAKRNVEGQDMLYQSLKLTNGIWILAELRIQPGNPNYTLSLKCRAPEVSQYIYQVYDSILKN

O=C1NC(=S)NC(=O)C1=Cc1ccc2c(c1)CCN2CCCCl
GFP response vs DMSO [1]: 98.4% (inactive) | GFP response vs DMSO [1, 21]: 87.8% | GFP response vs DMSO [1, 22]: 86% | GFP response relative to DMSO [2]: 163% (active) | GFP response relative to DMSO [2, 23]: 110% | GFP response relative to DMSO [2, 24]: 184% | GFP response, % of DMSO [3]: 85.7% (inactive) | GFP response, % of DMSO [3, 21]: 90.2% | GFP response, % of DMSO [3, 22]: 76%

N#CC(C#N)=NNc1ccc(-n2ccc(C(F)(F)F)n2)cc1
GFP response vs DMSO [1]: 98% (inactive) | GFP response vs DMSO [1, 21]: 97.6% | GFP response vs DMSO [1, 22]: 96.9% | GFP response relative to DMSO ([2]; 100 means same as DMSO control): 111% (inactive) | GFP response relative to DMSO ([2]; measured here: daughter cell gate response, 100 means same as DMSO control): 104% | GFP response relative to DMSO ([2]; measured here: mother cell gate response, 100 means same as DMSO control): 111% | GFP response, % of DMSO [3]: 97.2% (inactive) | GFP response, % of DMSO [3, 21]: 97.6% | GFP response, % of DMSO [3, 22]: 97.1%

O=c1[nH]c(=O)n(Cc2ccc(F)cc2)c(O)c1C=NCCN1CCCCC1
GFP response vs DMSO [1]: 96.9% (inactive) | GFP response vs DMSO [1, 21]: 97% | GFP response vs DMSO [1, 22]: 94.8% | GFP response relative to DMSO [2]: 95.3% (inactive) | GFP response relative to DMSO [2, 23]: 94.4% | GFP response relative to DMSO [2, 24]: 94.4% | GFP response, % of DMSO [3]: 95.8% (inactive) | GFP response, % of DMSO [3, 21]: 97.6% | GFP response, % of DMSO [3, 22]: 94.9%

CC12CN3CC(C)(CN(C1)C3c1cccnc1)C2=O (stereo not given)
percent of DMSO control GFP [4]: 95.2% (inactive) | GFP response vs DMSO [5]: 117% (inactive) | percent response of DMSO control [6]: 97.9% (inactive) | GFP response vs DMSO [7]: 81.4% (inactive) | double positive events [8]: 58% | vesicle binding response [8]: 174% (inactive) | inhibition [9]: 8.4% (inactive) | superoxide response (% of plate) [10]: 108% (inactive) | aptamer binding inhibition [11]: 4% (inactive) | inhibition [12]: -8.61% (inactive) | response [13]: 0.14% (inactive) | binding (% of control) [14]: 95.4% (inactive) | inhibition [15]: -1.6% (inactive) | inhibition [16]: 0.6% (inactive) | inhibition [17]: 9.9% (inactive) | efflux inhibition (fraction of control) [18]: 0.3 (inactive) | inhibition [19]: 7% (inactive) | differentiation response [20]: -3.28% (inactive)

CC(C)[C@@]1(NC(=O)[C@@H]2C[C@@H]3c4cccc5[nH]cc(c45)C[C@H]3N(C)C2)O[C@@]2(O)[C@@H]3CCCN3C(=O)[C@H](Cc3ccccc3)N2C1=O
percent of DMSO control GFP [4]: 88.4% (inactive) | GFP response vs DMSO [5]: 132% (inactive) | percent response of DMSO control [6]: 112% (inactive) | GFP response vs DMSO [7]: 84.2% (inactive) | double positive events [8]: 74.1% | vesicle binding response [8]: 240% (inactive) | inhibition [9]: -14.9% (inactive) | superoxide response (% of plate) [10]: 98.1% (inactive) | aptamer binding inhibition [11]: -3% (inactive) | inhibition [12]: 0.81% (inactive) | response [13]: 1.06% (inactive) | binding (% of control) [14]: 114% (inactive) | inhibition [15]: -9.2% (inactive) | inhibition [16]: -1.6% (inactive) | inhibition [17]: -32% (inactive) | efflux inhibition (fraction of control) [18]: 0.37 (inactive) | inhibition [19]: 9% (inactive) | differentiation response [20]: 4.09% (inactive)

C=CC1CN2CCC1CC2[C@@H](OC(=O)c1ccc(OC)cc1)c1ccnc2ccccc12 (stereo not given in full)
percent of DMSO control GFP [4]: 96.1% (inactive) | percent response of DMSO control [6]: 107% (inactive) | GFP response vs DMSO [7]: 74.8% (inactive) | double positive events [8]: 59.2% | vesicle binding response [8]: 222% (inactive) | inhibition [9]: 4.52% (inactive) | superoxide response (% of plate) [10]: 105% (inactive) | aptamer binding inhibition [11]: -2% (inactive) | inhibition [12]: -4.1% (inactive) | response [13]: -0.74% (inactive) | binding (% of control) [14]: 109% (inactive) | inhibition [15]: 2.8% (inactive) | inhibition [16]: 0.4% (inactive) | inhibition [17]: -2% (inactive) | efflux inhibition (fraction of control) [18]: 0.01 (inactive) | inhibition [19]: 5% (inactive) | differentiation response [20]: -8.19% (inactive)
